According to ChEMBL document CHEMBL3433997, “St. Jude Leishmania screening dataset” (2016):

Tests used:
Format in all cases: functional
[1] = biological target: Solute carrier family 2, facilitated glucose transporter member 1 (Homo sapiens) (UniProt P11166); experiment: ST_JUDE_LEISH: Cytotoxicity at 2uM final concentration against transgenic Leishmania Mexicana promastigotes LmGLUT1 that are glucose transport deficient and complemented with the human glucose transporter GLUT1. Activity is measured by DNA content using SYBR green in vitro
[2] = biological target: Hexose transporter 1 (Plasmodium falciparum) (UniProt O97467); experiment: ST_JUDE_LEISH: Cytotoxicity at 2uM final concentration against transgenic Leishmania Mexicana promastigotes LmPfHT that are glucose transport deficient and complemented with the Plasmodium falciparum hexose transporter. Activity is measured by DNA content using SYBR green in vitro
[3] = biological target: Glucose transporter (Leishmania mexicana) (UniProt O61059); experiment: ST_JUDE_LEISH: Cytotoxicity at 2uM final concentration against transgenic Leishmania Mexicana promastigotes LmGT2 that are glucose transport deficient and complemented with the L. Mexicana glucose transporter 2. Activity is measured by DNA content using SYBR green in vitro

Solute carrier family 2, facilitated glucose transporter member 1 (Homo sapiens), sequence (P11166 whole entry): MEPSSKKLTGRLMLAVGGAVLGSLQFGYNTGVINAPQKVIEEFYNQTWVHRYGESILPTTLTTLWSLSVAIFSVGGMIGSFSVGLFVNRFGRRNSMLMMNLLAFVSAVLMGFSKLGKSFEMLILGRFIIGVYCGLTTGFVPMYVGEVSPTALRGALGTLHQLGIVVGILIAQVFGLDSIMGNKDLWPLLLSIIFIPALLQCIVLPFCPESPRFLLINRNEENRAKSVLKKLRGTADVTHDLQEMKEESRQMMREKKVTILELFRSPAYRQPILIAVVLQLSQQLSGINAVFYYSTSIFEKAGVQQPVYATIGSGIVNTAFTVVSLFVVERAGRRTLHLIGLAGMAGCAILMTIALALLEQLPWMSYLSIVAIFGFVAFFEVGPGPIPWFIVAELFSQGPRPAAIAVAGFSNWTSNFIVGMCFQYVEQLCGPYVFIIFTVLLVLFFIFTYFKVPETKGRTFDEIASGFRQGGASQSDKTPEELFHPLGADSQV

SMILES	inhibition [1]	inhibition [2]	inhibition [3]
Cc1cc(=O)c(C2CCC(c3ccc(Cl)cc3)CC2)c(C)[nH]1 (configuration not stated)	2.3%	2.51%	2.37%
Cc1cc(F)ccc1Nc1nc(N(C)c2ccccc2)c2cccc(O)c2n1	12.3%	9.06%	1.82%
COc1ccc(-c2ccc(NC(=O)c3ccc(Cl)cc3)cc2)cc1CN1CCN(C)CC1	-0.67%	-2.59%	-0.55%
CC(C)c1cccc(OCC2CCN(c3ccc(C(=O)Nc4ccccc4)cn3)CC2)c1	11.2%	10.6%	9.04%
CCC[C@@H]([C@@H](CC(C)C)C(=O)N[C@H](C(=O)Nc1nccs1)C(C)(C)SCCNC(=O)OCC)N(O)C=O	2.68%	4.73%	3.58%
O=C(/C=C/c1ccc(Cl)c(Cl)c1)NCCCCCN1CCCN(C(=O)Nc2ccc(C(F)(F)F)cc2)CC1	2.96%	2.53%	5.5%
CS(=O)(=O)NCCCNCc1ccc(-c2cccc(-c3nc4cc(C(F)(F)F)ccc4[nH]3)c2)cc1	5.19%	3.56%	5.43%
O=C(c1ccco1)N1CCN(c2nc(-c3ccc(Cl)cc3)nc3ccccc23)CC1	6.35%	1.81%	4.42%
CS(=O)(=O)Nc1cccc(-c2cnc3[nH]cc(-c4ccc(C(=O)O)c(F)c4)c3c2)c1	-2.02%	-1.06%	1.09%
COc1cc(NCC2(CNCc3cn(Cc4ccccc4)c4ccccc34)CCCCC2)nc2ccccc12	-0.66%	-0.02%	-0.38%
CC(C)c1ccc(NC(=O)N2CCc3ccc(OCCN(C(C)C)C(C)C)cc32)c(Br)c1	-3.12%	0.76%	1.63%
Cc1nc(C)c(-c2ccc(Cl)cc2Cl)c(O)c1Br	1.43%	0.95%	3.83%
Cc1cc(=NN=Cc2ccc(Cl)cc2)c2cc(C(F)(F)F)ccc2[nH]1	1.05%	-4.87%	5.23%
O=C(Nc1nccs1)c1cc(-c2cccnc2)nc2ccc(Br)cc12	7.77%	-0.8%	-0.59%
c1ccc2nc(NCCCCCCCCNc3ccc4ccccc4n3)ccc2c1	5.37%	3.68%	4.58%
CCOc1cc(Cc2cnc(N)nc2N)cc(OCC)c1OCC	4.33%	1.8%	9.33%
N#CCCn1nc(-c2ccc(Cl)cc2)c2c(c1=O)CCCC2	0.21%	1.16%	1.01%

SMILES	inhibition [1]	inhibition [2]	inhibition [3]
COc1ccc(CN(C)Cc2cc(C(C)C)c(C)cc2O)cc1F	2.07%	1.85%	-2.13%
CN1CCc2ccc(NC(=O)Nc3cccc(C(=O)c4ccccc4)c3)cc2C1	3.19%	2.01%	1.86%
CN(C)CCOc1ccc(-c2cc(-c3ccc(Cl)c(O)c3)c(-c3ccncc3)[nH]2)cc1	-0.18%	-0.32%	0.48%
Nc1nccc2ccc(-c3cccc(O)c3)cc12	7.38%	6.21%	4.01%
CCC(CC)(Cc1ccccc1)NC(=O)[C@H](Cc1ccc(OC)c(OC)c1)Nc1ccc(C#N)c2ccccc12	2.88%	2.31%	3.47%
COc1cc2nccc(Nc3ccc4c(cnn4Cc4cccc(F)c4)c3)c2cc1OC	6.91%	4.66%	1.56%
N=c1c2c(n(Cc3cccc(Cl)c3)c3c1CCC3)CCCC2	40.7%	49.2%	20.4%
CS(=O)(=O)c1cccc(-c2cnc3[nH]cc(-c4cccc(CCN)c4)c3c2)c1	4.65%	3.48%	8.44%
Cc1cc(N/N=C/c2ccccc2[N+](=O)[O-])c2cc(F)ccc2n1	2.14%	1.95%	0.94%
COc1ccc2nccc([C@@H](O)CN3CCC(NCc4cnc5c(c4)NC(=O)CS5)C(F)C3)c2c1 (some centres not stated)	-0.32%	-0.31%	0.86%
COc1ccc(CCNCCCCCCNCCc2ccc(OC)c(OC)c2Cl)c(Cl)c1OC	0.05%	-0.34%	0.35%
COc1cc(-c2nc(-c3ccccc3)c(-c3ccccc3)[nH]2)cc(OC)c1O	-0.19%	-0.87%	-1.53%
FC(F)(F)c1ccc2[nH]c(-c3ccc(-c4cccc(CNCc5cnn(-c6ccccc6)n5)c4)s3)nc2c1	2.87%	3.4%	2.46%
COc1ccc(Cc2nc(/N=C(\N)Nc3ccccc3)ccc2OC)cc1	0.38%	1.68%	-0.02%
CC(C)c1sc(-c2ccc(C(C)(C)C)cc2)nc1C(=O)NCCCN1CCCC1=O	1.02%	1.22%	1.9%
N=C(N)NCCCN(Cc1ccccc1)c1ccc(Cl)cc1	7.39%	4.12%	4.83%
Cc1cccc2nc(-c3cccc(-c4cccc(NC(=O)CNc5ccc(C(N)=O)cc5)c4)c3)[nH]c12	4.73%	4.35%	3.03%
